Data on 9 molecules can be found in PubChem BioAssay (Tox21).

Assay [1] is described as follows: qHTS RealTime-Glo MT Cell Viability Assay in HEK293 cells - 0 hour (AID 1224880). Note: top concentration of the series differs between compounds; nearly all actives have a fitted effect of over 45% in size. Put shortly:
(§1)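 HEK293 cells mixed with RealTime-Glo reagents (NanoLuc plus cell-permeant prosubstrate) at 600 cells/well, preincubated 5 h at 37 C/5% CO2, then given 23 nL compound in DMSO. Nonlytic luminescence from viable cells was read at 0, 8, 16, 24, 32 and 40 h.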
In general terms: In qHTS, concentration-response curves come from the screen itself.

Assay [2] is described as follows: A CellTox Green Cytotoxicity Assay to monitor cytotoxicity in HEK293 cells - 32 hour (AID 1224881). Note: nearly all actives have a fitted effect of over 40% in size. Put shortly:
(§2)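 HEK293 cells premixed with CellTox Green dye were seeded at 600 cells/well and left 5 h at 37 C/5% CO2 before pin transfer of 23 nL compound in DMSO. Fluorescence from dye bound to dead-cell DNA was read during 40 h treatment.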

A short description of assay [3]: A CellTox Green Cytotoxicity Assay to monitor cytotoxicity in HepG2 cells - 0 hour (AID 1224882). Note: nearly all actives have a fitted effect of over 35% in size. Put shortly: (§3)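 HepG2 cells were seeded together with the CellTox Green dye at 600 cells/well, left 5 h at 37 C/5% CO2, then given compounds in DMSO. Fluorescence from dye bound to dead-cell DNA was read repeatedly over 40 h of treatment at 37 C.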
The nature of assay [4]: A CellTox Green Cytotoxicity Assay to monitor cytotoxicity in HEK293 cells - 8 hour (AID 1224884). Note: nearly all actives have a fitted effect of over 35% in size. Put shortly: as §2
A short description of assay [5]: qHTS RealTime-Glo MT Cell Viability Assay in HepG2 cells - 16 hour (AID 1224885). Note: nearly all actives have a fitted effect of over 50% in size. The method in brief: (§4)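 Cells + NanoLuc/prosubstrate dispensed (600 cells/well) → 5 h at 37 C/5% CO2 → compounds in DMSO transferred → 40 h incubation at 37 C, luminescence read at 0, 8, 16, 24, 32, 40 h.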
Assay [6] in a line: qHTS RealTime-Glo MT Cell Viability Assay in HEK293 cells - 24 hour (AID 1224886). Note: top concentration of the series differs between compounds; nearly all actives have a fitted effect of over 50% in size. The method in brief:
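Tox21 10K qHTS, HEK293, 600 cells/well, RealTime-Glo reagent co-dispensed with cells; 5 h preincubation, compound by pintool, 37 C, luminescence at 0–40 h.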

The nature of assay [7]: qHTS RealTime-Glo MT Cell Viability Assay in HEK293 cells - 8 hour (AID 1224887). Note: top concentration of the series differs between compounds; nearly all actives have a fitted effect of over 50% in size. The method in brief: as §1
Assay [8] is described as follows: A CellTox Green Cytotoxicity Assay to monitor cytotoxicity in HEK293 cells - 16 hour (AID 1224888). Note: nearly all actives have a fitted effect of over 35% in size. Put shortly: as §2
Assay [9] is described as follows: qHTS RealTime-Glo MT Cell Viability Assay in HepG2 cells - 0 hour (AID 1224889). Note: nearly all actives have a fitted effect of over 50% in size. The method in brief:
as §4

Assay [10] in a line: qHTS assay to identify small molecule antagonists of the estrogen receptor alpha (ER-alpha) signaling pathway using the BG1 cell line in the presence of 0.1 nM 17-beta-estradiol - cell viability counter screen (AID 1259241). Note: nearly all actives have a fitted effect of over 40% in size. Put shortly:
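Live-cell protease activity (CellTiter-Fluor fluorescence, 30 min) was read in the same wells after VM7Luc4E2 cells had been exposed to compounds with 0.1 nM 17beta-estradiol for 22 hr at 37C.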

Assay [11] is described as follows: qHTS assay to identify small molecule antagonists of the androgen receptor (AR) signaling pathway using the MDA cell line in the presence of 0.5 nM R1881 - cell viability counter screen (AID 1259242). Note: nearly all actives have a fitted effect of over 45% in size. The method in brief:
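MDA-kb2 cells (human breast carcinoma, stably carrying MMTV-luciferase reporter) were exposed to compounds with 0.5 nM R1881 (final) for 16 hr at 37C, 0% CO2; viability then read as live-cell protease fluorescence (CellTiter-Fluor, 30 min) in the same wells.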

Assay [12] in a line: qHTS assay to identify small molecule HDAC inhibitors (AID 1259364). Note: nearly all actives have a fitted effect of over 45% in size. Note: potency is the fitted concentration of half-maximal effect. The method in brief:
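Wild-type HCT-116 cells were plated overnight, exposed to compounds for 2 h at 37 °C, then given HDAC-Glo class I/II luminogenic reagent for 30 min at room temperature before luminescence was read.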

Assay [13] is described as follows: qHTS assay to identify small molecule HDAC inhibitors - cell viability counter screen (AID 1259365). Put shortly:
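HCT-116 (wild type), 1,500 cells/well, overnight 37C/5% CO2; compound in DMSO 2hr; CellTiter-Glo 30min RT; luminescence read.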

Assay [14] is described as follows: qHTS assay to identify small molecule agonists of the sonic hedgehog signaling (Shh) pathway - cell viability counter screen (AID 1259366). Note: nearly all actives have a fitted effect of over 50% in size. Put shortly: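 CellTiter-Fluor fluorescence read-out, 1 hr at 37C, added after 23hr compound exposure. Cells: 3T3 Gli1-Luc, an NIH/3T3 clone with stably integrated Gli1-Luc reporter, plated 4hr before compound.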
A short description of assay [15]: qHTS assay to identify small molecule antagonists of the sonic hedgehog signaling (Shh) pathway - cell viability counter screen (AID 1259367). Note: nearly all actives have a fitted effect of over 55% in size. Put shortly: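 NIH/3T3-derived Gli1-Luc reporter cells, 2,000/well, plated 4 hr before compound addition, then stimulated with conditioned medium for 24 hr at 37C. Viability measured in the same wells by CellTiter-Fluor fluorescence, reagent added at 23 hr for 1 hr.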

The nature of assay [16]: A CellTox Green Cytotoxicity Assay to monitor cytotoxicity in HepG2 cells - 32 hour (AID 1224883). Note: nearly all actives have a fitted effect of over 50% in size. Put shortly: as §3
Assay [17] can be described thus: A CellTox Green Cytotoxicity Assay to monitor cytotoxicity in HepG2 cells - 8 hour (AID 1224890). Note: nearly all actives have a fitted effect of over 45% in size. Put shortly:
as §3

Assay [18] deals with Estrogen receptor (Homo sapiens) (UniProt P03372). Briefly: qHTS assay to identify small molecule antagonists of the estrogen receptor alpha (ER-alpha) signaling pathway using the BG1 cell line in the presence of 0.1 nM 17-beta-estradiol (AID 1259244). Note: nearly all actives have a fitted effect of over 50% in size. Put shortly:
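VM7Luc4E2 cells (endogenous full-length ER-alpha, stable 4xERE-luciferase) were grown 5 days in phenol red-free medium with charcoal-stripped FBS, then exposed 22 h at 37C to compounds plus 0.1 nM (final) 17beta-estradiol; ONE-Glo luminescence read-out.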

Assay [19] in a line: qHTS assay to identify small molecule phospholipidosis (PLD) inducers (AID 1259344; active = well fitted curve in the direction sought with a large enough effect; an effect the other way counts as inactive or inconclusive). The method in brief: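 HepG2 cells, 900/well, treated with compound plus LipidTOX Red for 24 h at 37 C; amiodarone positive and DMSO negative controls. Fixed with paraformaldehyde/Hoechst, then high-content imaging scored LipidTOX pit count and integrated intensity per well and per cell.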

Records with an inconclusive call do not appear. Calls of active or inactive are those of the source. Unless noted, calls come from the whole dose curve; as a rule, active = well fitted curve in the direction sought with a large enough effect in the repeat runs; inconclusive = weak or mixed curves; inactive = no such curve, though single readings can be large; an effect the other way counts as inactive or inconclusive.

Estrogen receptor (Homo sapiens), sequence (P03372 whole entry, looked up): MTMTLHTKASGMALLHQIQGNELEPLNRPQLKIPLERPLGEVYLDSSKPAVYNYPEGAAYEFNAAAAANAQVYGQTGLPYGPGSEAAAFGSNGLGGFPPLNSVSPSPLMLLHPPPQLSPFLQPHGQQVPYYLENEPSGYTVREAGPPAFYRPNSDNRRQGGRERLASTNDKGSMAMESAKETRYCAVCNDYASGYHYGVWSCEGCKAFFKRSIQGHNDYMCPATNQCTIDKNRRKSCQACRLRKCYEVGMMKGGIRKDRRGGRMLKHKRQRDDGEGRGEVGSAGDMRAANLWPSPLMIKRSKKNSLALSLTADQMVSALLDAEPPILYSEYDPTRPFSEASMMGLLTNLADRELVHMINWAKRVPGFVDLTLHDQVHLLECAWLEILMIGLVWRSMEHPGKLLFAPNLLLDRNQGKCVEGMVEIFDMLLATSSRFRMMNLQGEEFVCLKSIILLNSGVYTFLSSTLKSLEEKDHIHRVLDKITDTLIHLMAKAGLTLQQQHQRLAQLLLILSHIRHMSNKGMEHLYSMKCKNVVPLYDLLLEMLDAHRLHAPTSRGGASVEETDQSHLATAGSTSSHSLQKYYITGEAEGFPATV

As for `CCCCCCCCC=O`, the call in [1], in assay [5], in assay [10], in [11], in assay [13] and in [15] was inactive. Also, the Potency result in assay [2], in [3], in assay [4], in assay [6], in [7] and in assay [8] was “inactive” each time. The Potency result in assay [9], in assay [12] and in [14] was “inactive” in each case.
As to `Cc1ccccc1C(=O)O`, the result in assay [1], in assay [5], in assay [10], in assay [11] and in [13] was inactive. In addition, the Potency result in assay [2], in assay [3], in assay [4], in [6], in [7] and in assay [8] was “inactive” in each case. Moreover, the Potency entry in assay [9] and in assay [14] was “inactive” throughout. The Potency in assay [12] is 30.1 µM (active).
Regarding `C=C(C)C(=O)NCCC[N+](C)(C)C`, the molecule was classed as inactive in assay [1], in assay [5], in assay [10], in assay [11], in assay [18] and in [13]. For the same molecule, the result in assay [15] was inactive. Also, the Potency entry in assay [2], in [3], in assay [16], in [4], in [6] and in assay [7] was “inactive” throughout. Also, the Potency result in [9], in [17], in assay [12] and in assay [14] was “inactive” throughout.
For the molecule `CCCOc1ccccc1-c1nc2n[nH]nc2c(=O)[nH]1`, the molecule was classed as inactive in [1], in assay [5], in assay [10], in [11], in assay [18] and in assay [13]. In addition, the Potency entry in [2], in [3], in assay [16], in assay [4], in [7] and in [8] was “inactive” in each case. Moreover, the Potency entry in assay [9], in [19], in [12] and in assay [14] was “inactive” throughout.
Turning to `CCCCC1CCCCC(=O)O1` (stereo not given), the molecule was classed as inactive in [1], in assay [5], in assay [10], in assay [11], in [18] and in assay [13]. Besides, in [15], the result was inactive. The Potency result in assay [2], in [3], in [16], in assay [4], in [6] and in assay [7] was “inactive” each time. Further, the Potency entry in assay [9], in assay [17], in [12] and in assay [14] was “inactive” throughout.
For `COC[C@H](c1ccc(C(F)(F)F)cc1)N1CCN(C2(C)CCN(C(=O)c3c(C)ncnc3C)CC2)C[C@H]1C`, the molecule was classed as inactive in assay [1], in assay [5], in [10], in assay [11], in assay [18] and in assay [13]. Further, the result in assay [15] was inactive. Also, the Potency entry in [2], in assay [3], in assay [16], in assay [4], in assay [6] and in [7] was “inactive” in each case. Also, the Potency result in assay [9], in assay [17], in assay [12] and in assay [14] was “inactive” in each case.
`CCOC(=O)Cn1c(=O)sc2cccc(Cl)c21`: the molecule was classed as inactive in [1], in assay [10], in [11], in assay [18], in assay [13] and in [15]. In addition, the Potency entry in assay [2], in [3], in [16], in [4], in assay [6] and in assay [7] was “inactive” throughout. Moreover, the Potency entry in assay [8], in [9], in assay [17], in [12] and in assay [14] was “inactive” in each case.
Turning to `CCCCOCC(C)OCC(C)O` (stereo not given), the outcome in assay [1], in [5], in assay [10], in [11], in assay [18] and in assay [13] was inactive. In addition, in assay [15], the result was inactive. The Potency result in [2], in assay [16], in assay [4], in assay [6], in [7] and in [8] was “inactive” each time. For the same molecule, the Potency result in [9], in assay [17], in [12] and in assay [14] was “inactive” in each case.
In the case of `C=C(C)C(=O)NCCCN(C)C`, the outcome in assay [1], in assay [5], in assay [10], in [11], in assay [13] and in [15] was inactive. Moreover, the Potency result in [2], in [3], in [16], in assay [6], in assay [7] and in assay [9] was “inactive” throughout. For the same molecule, the Potency entry in assay [17], in [12] and in assay [14] was “inactive” throughout.
